The panel holds about 83,000 compounds, 20% with a hit somewhere; the sample as a whole holds those more often.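 Step 1: grow cells in 96-well plates. Step 2: add test compound at a single concentration. Step 3: incubate 48 h. Step 4: record percent growth.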 Unmarked numbers belong to inactive results. Calls of active or inactive are those of the source. The calls were made as follows: active = growth percent below 10; inactive = the rest.

These results are taken from PubChem BioAssay (NCI).

Test systems include SK-MEL-2 melanoma; EKVX NSCLC; SN12C renal; UO-31 renal; TK-10 renal; ACHN renal; CAKI-1 renal; A498 renal; CCRF-CEM leukemia; MOLT-4 leukemia; SR leukemia; RPMI-8226 leukemia; OVCAR-8 ovarian; OVCAR-5 ovarian; SK-OV-3 ovarian; IGROV1 ovarian; OVCAR-3 ovarian; HS 578T breast; NCI/ADR-RES ovarian; OVCAR-4 ovarian.
What all share (assay): NCI-60 one-dose screen, 48 h (100 = growth as untreated, 0 = no growth, -100 = all killed)
Holding throughout (conditions): 10 µM unless noted

On to `Nc1[nH]n2cc(-c3ccc(F)cc3)nc2c1N=Nc1ccc(S(N)(=O)=O)cc1`, for which the growth with SK-MEL-2 melanoma is 70.1%; in the assay on EKVX NSCLC, 108%; in the assay with SN12C renal, 68.9%; in the assay on UO-31 renal, 58.3%; with TK-10 renal it was 83.8%; with ACHN renal, 52.3%. For the same molecule, the growth with CAKI-1 renal is 47.4%; with A498 renal, 40.1%; with CCRF-CEM leukemia, 66.6%; in the assay on MOLT-4 leukemia, 85.8%; in the assay with SR leukemia, 66.5%; in the assay with RPMI-8226 leukemia, 73.2%. Besides, the growth in the assay with OVCAR-8 ovarian is 79%; with OVCAR-5 ovarian, 90.7%; with SK-OV-3 ovarian it was 73.9%; with IGROV1 ovarian, 61.9%; with OVCAR-3 ovarian, 78.7%; in the assay on HS 578T breast, 66.8%. In addition, in the assay with NCI/ADR-RES ovarian, the growth was 105%.

Consider `CC1(C)N=C(N)N=C(N)N1c1ccc(CCCCc2ccccc2)c(Cl)c1`, for which the growth was 4.71% (active) in the assay with SK-MEL-2 melanoma; 53% in the assay on EKVX NSCLC; 11% in the assay on SN12C renal; 49.5% with UO-31 renal; 15.9% in the assay on TK-10 renal; 18.8% in the assay with ACHN renal. Also, the growth in the assay with CAKI-1 renal was 14.1%; in the assay on A498 renal it was 54.5%; in the assay with CCRF-CEM leukemia it was 13.2%; in the assay with MOLT-4 leukemia, 1.8% (active); in the assay on RPMI-8226 leukemia, 4.29% (active); in the assay on OVCAR-8 ovarian, 26.1%. Moreover, the growth was 28.5% with OVCAR-5 ovarian; 20.6% in the assay on OVCAR-4 ovarian; 38.1% in the assay on SK-OV-3 ovarian; -24.4% (active) with IGROV1 ovarian; -10.6% (active) in the assay with OVCAR-3 ovarian; 36.4% in the assay with HS 578T breast. Besides, in the assay on NCI/ADR-RES ovarian, the growth was 54.8%.

As to `COc1ccc(Nc2ncccc2/C=C/C(=O)c2cc(OC)c(OC)c(OC)c2)cc1`, the growth is -37.6% (active) in the assay on SK-MEL-2 melanoma; 60.8% with EKVX NSCLC; -18.1% (active) in the assay on SN12C renal; -79.6% (active) in the assay on UO-31 renal; -14.6% (active) in the assay with TK-10 renal; -83.4% (active) with ACHN renal. For the same molecule, the growth in the assay with CAKI-1 renal is -23.6% (active); with A498 renal, 64.6%; with CCRF-CEM leukemia it was -10.4% (active); with MOLT-4 leukemia, -11.7% (active); in the assay on RPMI-8226 leukemia, -25.3% (active); with OVCAR-8 ovarian it was -33.8% (active). For the same molecule, the growth in the assay with OVCAR-5 ovarian was -15.4% (active); in the assay on OVCAR-4 ovarian it was 29%; in the assay with SK-OV-3 ovarian, 64.6%; with IGROV1 ovarian, -2.98% (active); with OVCAR-3 ovarian, -88.2% (active); with HS 578T breast, 37.8%. Besides, in the assay with NCI/ADR-RES ovarian, the growth is 14%.

On to `Cc1nc2c(c(=O)[nH]1)C(c1ccccc1)c1ccc3ccccc3c1O2` (configuration not stated), for which the growth in the assay with SK-MEL-2 melanoma was 16.5%; in the assay with EKVX NSCLC, 60.5%; with SN12C renal, 44.6%; in the assay on UO-31 renal, 38.6%; with TK-10 renal, 74%; in the assay on ACHN renal, 39.8%. The growth is 30% in the assay on CAKI-1 renal; 20.6% with A498 renal; 13% in the assay with CCRF-CEM leukemia; 41% in the assay on MOLT-4 leukemia; 27.1% in the assay on RPMI-8226 leukemia; 34.5% in the assay on OVCAR-8 ovarian. Moreover, the growth was 87.2% with OVCAR-5 ovarian; 64.2% in the assay on OVCAR-4 ovarian; 11.1% in the assay on SK-OV-3 ovarian; 38.9% in the assay on IGROV1 ovarian; 0.0339% (active) with OVCAR-3 ovarian; 22.6% in the assay with HS 578T breast. Besides, the growth in the assay with NCI/ADR-RES ovarian was 14.6%.

With `Nc1nc2c(c3ncccc13)C(c1cccc(Cl)c1)Cc1ncccc1-2` (configuration not stated), the growth in the assay with SK-MEL-2 melanoma was 25.3%; in the assay on EKVX NSCLC, 39.8%; in the assay on SN12C renal it was 36.7%; in the assay with UO-31 renal, 38%; in the assay on TK-10 renal it was 55.8%; in the assay on ACHN renal, 45.5%. In addition, the growth was 30.2% in the assay with CAKI-1 renal; -7.23% (active) in the assay on A498 renal; 19.7% with CCRF-CEM leukemia; 14.5% in the assay on MOLT-4 leukemia; 8.92% (active) in the assay on SR leukemia; 32.4% in the assay on RPMI-8226 leukemia. Further, the growth is 23.8% in the assay on OVCAR-8 ovarian; 44.7% in the assay on OVCAR-5 ovarian; 14.1% with SK-OV-3 ovarian; 50.5% in the assay with IGROV1 ovarian; 0.176% (active) with OVCAR-3 ovarian; 31.1% in the assay on HS 578T breast. The growth in the assay with NCI/ADR-RES ovarian was 18.7%.

For `C=C(C)[C@@H]1CCC[C@]2(C(=O)O)CC[C@]3(C)[C@@H](CC[C@@H]4[C@@]5(C)C/C(=C/c6ccncc6)C(=O)C(C)(C)[C@@H]5CC[C@]43C)[C@@H]12`, the growth with SK-MEL-2 melanoma is 48.3%; in the assay on EKVX NSCLC it was 24.9%; in the assay with SN12C renal it was 25.7%; in the assay on UO-31 renal, 19.7%; with TK-10 renal, 52.2%; in the assay with ACHN renal, 26.8%. Also, the growth with CAKI-1 renal was 31.4%; in the assay on A498 renal, 57.7%; in the assay with CCRF-CEM leukemia, 0.771% (active); in the assay with MOLT-4 leukemia, 6.38% (active); with SR leukemia it was 3.51% (active); in the assay with RPMI-8226 leukemia it was -9.5% (active). The growth was 24.9% in the assay with OVCAR-8 ovarian; 47.9% with OVCAR-5 ovarian; 78% in the assay with SK-OV-3 ovarian; 22.6% in the assay with IGROV1 ovarian; 11.5% in the assay on OVCAR-3 ovarian; 53% with HS 578T breast. Moreover, in the assay on NCI/ADR-RES ovarian, the growth was 37.5%.

Consider `O=C(Nc1ccc(Br)cc1)C1=NCCCCN1`, for which the growth with SK-MEL-2 melanoma is 103%; with EKVX NSCLC it was 86.1%; with SN12C renal, 94.7%; in the assay with UO-31 renal, 67.6%; in the assay with TK-10 renal, 93.4%; in the assay on ACHN renal it was 64.1%. Further, the growth was 52.4% in the assay with CAKI-1 renal; 95.7% in the assay with A498 renal; 84.5% with CCRF-CEM leukemia; 96.5% with MOLT-4 leukemia; 107% in the assay with SR leukemia; 94.3% with RPMI-8226 leukemia. In addition, the growth with OVCAR-8 ovarian is 74.8%; in the assay with OVCAR-5 ovarian, 84.6%; in the assay on SK-OV-3 ovarian it was 96.1%; with IGROV1 ovarian, 87.5%; in the assay on OVCAR-3 ovarian it was 103%; in the assay on HS 578T breast, 97.1%. Also, in the assay on NCI/ADR-RES ovarian, the growth is 82.5%.

With `CC(C)=CCNc1ncnc2c1ncn2C1OC(CO)C(O)C1O` (configuration not stated), the growth in the assay on SK-MEL-2 melanoma was -33.2% [1 mM] (active); in the assay on EKVX NSCLC it was 41.1% [1 mM]; with SN12C renal it was -2.66% [1 mM] (active); in the assay on UO-31 renal it was -72.4% [1 mM] (active); with TK-10 renal, -10.5% [1 mM] (active); with ACHN renal, 2.42% [1 mM] (active). Besides, the growth in the assay with CAKI-1 renal is -36.9% [1 mM] (active); with A498 renal, -54.2% [1 mM] (active); with CCRF-CEM leukemia, -56.6% [1 mM] (active); in the assay with MOLT-4 leukemia, -26.6% [1 mM] (active); in the assay on RPMI-8226 leukemia it was -40.1% [1 mM] (active); with OVCAR-8 ovarian it was -40.8% [1 mM] (active). Also, the growth was 19.2% [1 mM] with OVCAR-5 ovarian; -2.16% [1 mM] (active) in the assay on OVCAR-4 ovarian; -21.5% [1 mM] (active) in the assay on SK-OV-3 ovarian; 4.13% [1 mM] (active) in the assay on IGROV1 ovarian; -69.9% [1 mM] (active) in the assay with OVCAR-3 ovarian; -16.8% [1 mM] (active) in the assay with HS 578T breast. Further, the growth in the assay with NCI/ADR-RES ovarian is -33.2% [1 mM] (active).
